Test results published in paper PMC5540273 (PLoS ONE, 2017).

Test system: DYRK2
Conditions: concentration: 1 μM,replicates: in singlicate; n = 1
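Also: KINOMEscan kinase panel screen.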

Row | Structure (SMILES) | %Inh
1 | CNC(=O)c1ccccc1Nc1nc(Nc2cccc(CS(C)(=O)=O)c2)ncc1C.O=CO [GSK1520489] | 97%
2 | O=C(Nc1n[nH]c2cc(-c3ccco3)ccc12)C1CC1 [SB-737447] | 31%
3 | CSc1nccc(-c2c(-c3ccc(F)cc3)ncn2CCCN2CCOCC2)n1.Cl [SB-217146] | 12%
4 | COc1cccc(CNC(=O)NC2CCN(c3ccnc(Nc4cc(OC)c(OC)c(OC)c4)n3)C2)c1 (stereo not shown) [GSK1379765] | 9%
5 | Cn1cc(-c2cccc3c(N)c(C(N)=O)nnc23)cn1 | 70%
6 | Cc1ccc(Nc2ccnc(Nc3ccc4c(c3)CS(=O)(=O)C4)n2)cc1O.Cl [GW579362] | 88%
7 | CC(C(=O)NC1CCN(c2ccnc(Nc3ccc(F)cc3)n2)C1)c1ccc(Cl)cc1 (stereo not shown) [GSK1379713] | 10%
8 | COc1cc2c(Nc3ccc(NC(=O)c4ccccc4)cc3)ncnc2cc1OCCCN1CCOCC1 [GSK301329] | 35%
9 | N#Cc1cccc(C(=O)NC2CCN(c3ccnc(Nc4ccc(F)cc4)n3)C2)c1 (stereo not shown) [GSK1379708] | 0%
10 | CN1CCN(CCCNc2nccc(-c3c(-c4ccc(F)cc4)nn4cc(C(N)=O)ccc34)n2)CC1 [GW622475] | 19%
11 | O=C(Nc1cccc(C(F)(F)F)c1)c1cccc(Oc2ccc3nccn3n2)c1 | 6%
12 | COC(=O)Nc1nc2cc(Oc3ccc(NC(=O)Nc4cc(C(F)(F)F)ccc4Cl)cc3)ccc2[nH]1.Cl [GW697465] | 0%
13 | Cn1ccc2ncnc(Oc3ccc(NC(=O)Nc4ccnc(C(F)(F)F)c4)c(Cl)c3)c21 | 0%
